Experimental data: article PMC5540273 (PLoS ONE, 2017)

Test system: PRKD3
Details: concentration: 1 μM,replicates: in singlicate; n = 1
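Also: KINOMEscan kinase panel screen.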

Row | SMILES | %Inh [%]
1 | CNC(=O)c1ccccc1Sc1ccc2c(/C=C/c3ccccn3)n[nH]c2c1 | 0
2 | O=C(NCCNc1ccnc(NCc2ccc(F)cc2)n1)c1cc2ccccc2s1 [GSK1379944] | 100
3 | CN(C)CCOc1ccc(-c2cc(-c3c[nH]nc3-c3ccccn3)ccn2)cc1 [GW835314] | 91.5
4 | Cc1cc(C(=O)Nc2ccc(Oc3ccc4nc(NC(=O)C5CC5)cn4n3)cc2)nn1-c1ccccc1 | 0
5 | Cc1ccc(-n2nc(C(C)(C)C)cc2NC(=O)Nc2ccc(OCCN3CCOCC3)c3ccccc23)cc1 [GW839464] | 16
6 | CCN(CC)CCCCNc1ncc2cc(-c3c(Cl)cccc3Cl)c(NC(=O)NC(C)(C)C)nc2n1 | 25
7 | CCN(CC)CCOc1ccc(Nc2ncc3cc(-c4c(Cl)cccc4Cl)c(=O)n(C)c3n2)cc1 [SB-601273] | 100
8 | Cc1cc2cn[nH]c2cc1-c1cccc2c(N)c(C(N)=O)nnc12 | 84
9 | CC(C)Nc1cc(-c2ccc3c(N)n[nH]c3c2)nc(N)n1 [GSK2221681] | 0
10 | C[C@@H](Oc1cc(-c2cnn(C3CCNCC3)c2)cnc1N)c1c(Cl)ccc(F)c1Cl | 63
11 | Cl.Cl.Nc1nc(-c2ccc3c(N)n[nH]c3c2)cc(N2CCCC(NC(=O)c3ccccc3)C2)n1 (stereo not drawn) [GSK2286775] | 0
12 | CC(C)N1C(=O)Cc2cc(Nc3ncc(C(F)(F)F)c(NCc4cccc(S(C)(=O)=O)c4)n3)ccc21 | 0
13 | Cl.Cl.NC[C@H](Cc1ccc(C(F)(F)F)cc1)NC(=O)c1cc(Br)c(-c2ccnc3[nH]ccc23)s1 [GSK1487252] | 81
14 | C[C@@H]1CCN(C(=O)CC#N)C[C@@H]1N(C)c1ncnc2[nH]ccc12 | 14
15 | CN(C)CC(O)COc1ccc(Nc2nccc(-c3cnn4nc(N5CCOCC5)ccc34)n2)cc1 (stereo not drawn) [GW767488] | 93.6
16 | Cc1occc1-c1nc(N)c(OC[C@@H](N)Cc2c[nH]c3ccccc23)cc1-c1cc2c(C)n[nH]c2cn1 [GSK1660450] | 100
17 | Cc1ccc2c(-c3ccncc3)c(-c3ccc(F)cc3)nn2c1.Cl [GW461484] | 50
18 | C[C@H]1Oc2cc(cnc2N)-c2c(nn(C)c2C#N)CN(C)C(=O)c2ccc(F)cc21 | 8
19 | NC(=O)c1cc(-c2ccccc2)cc2c(C3CCNCC3)c[nH]c12 [GSK301362] | 29
20 | C=CC(=O)Nc1cc2c(Nc3ccc(F)c(Cl)c3)ncnc2cc1OCCCN1CCOCC1 [GW781483] | 0
21 | CCn1c(-c2nonc2N)nc2c(C#CC(C)(C)O)nc(OCCN)cc21.Cl.Cl [GSK902056] | 37
22 | Cc1n[nH]c2ccc(-c3cc(OC[C@@H](N)Cc4ccccc4)cnc3-c3ccoc3)cc12.O=C(O)C(F)(F)F.O=C(O)C(F)(F)F [GSK507358] | 100
23 | Cl.Cl.NC[C@H](CC1CCCCC1)NC(=O)c1cc(Br)c(-c2ccnc3[nH]ccc23)s1 [GSK1581427] | 82
24 | COc1ccc(C[C@@H](CN)NC(=O)c2cc(Br)c(-c3ccnc4[nH]ccc34)s2)cc1.Cl.Cl [GSK1389063] | 94.4
25 | Cl.Oc1cc(-c2nc(-c3ccccc3)[nH]c2-c2ccncc2)ccc1Cl [SB-386023] | 0
26 | Nc1nc(Nc2ccccc2)cc(-c2ccc3c(N)n[nH]c3c2)n1 [GSK2225749] | 0
27 | O=C(NCCCN1CCOC1=O)c1cnc(NCc2cc(Cl)ccc2Cl)nc1NC1CCCC1 | 0
